Activity calls are given as the source filed them. Unless noted, the rule behind the calls is not given here.

From PubChem BioAssay come the findings set out here.

For test [1], the system named is Wnt5a (protein binding on small-molecule microarray). The test can be described thus: small molecules binding Wnt5a protein – biophysical, small-molecule microarray, 635/667 nm fluorescence, primary screen (AID 1142).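 Note: fluorescence read at 667 nm with signal to noise per printed feature.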 The note with it: 635 nm fluorescence, higher = more signal.
Test [2] is described as follows: ATP-based viability of Huh7 replicon cells – cell-based, CellTiter-Glo luminescence, basal, 48 h, cytotoxicity control for HCV replication inhibitor project, primary screen (AID 1143).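 Note: Huh7 hepatoma cells carrying a hepatitis C replication reporter with no stimulus; test concentration not given here.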 The note with it: higher = more signal, called active from +8 up or from −8 down.
Test [3] in a line: Pseudomonas biofilm growth suppression – PAO1 strain, BacTiter-Glo luminescence, LB-PBS, primary screen (AID 1144). The note with it: P. aeruginosa PAO1 biofilm, 12 h, higher = more signal.
Test [4] in a line: basal CRE-LacZ reporter activity in PC12 – cell-based, unstimulated, primary screen (AID 1145). The conditions noted are these: no forskolin, luminescence, 4.5 h, higher = more signal, called active from +8 up or from −8 down.
The nature of test [5]: forskolin-driven CRE-LacZ activity in PC12 – cell-based, CRE-LacZ reporter, forskolin-stimulated, primary screen (AID 1146).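 Note: PC12 cells with 6xCRE LacZ reporter stimulated by forskolin 10 µM; beta-galactosidase reporter signal reflecting CREB driven transcription.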 The note with it: luminescence, 4.5 h, higher = more signal, called active from +8 up or from −8 down.
Test [6] concerns the target Streptavidin (Streptomyces avidinii) (UniProt P22629). Nature of the test: compounds binding control protein streptavidin – biophysical, small-molecule microarray, 635/667 nm fluorescence, artefact control for SMM compound annotation, primary screen (AID 1147).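 Note: signal reflects streptavidin binding to arrayed compounds as a control protein.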 The conditions noted are these: higher = more signal.
The nature of test [7]: probe aInhba binding on compound microarray – biochemical, small-molecule microarray, 635/667 nm fluorescence, primary screen (AID 1148).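 Note: score merges 667nm spot fluorescence with signal-to-noise for antibody binding to printed compounds.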 The conditions noted are these: higher = more signal.
Test [8] addresses Torsin-1A (Homo sapiens) (UniProt O14656). The test can be described thus: TOR1A wild-type binding on microarray – cell lysate, small-molecule microarray, lysate, 635/667 nm, primary screen (AID 1149). The note with it: COS7 hTOR1A-WT lysate, 635 nm fluorescence, higher = more signal.
The target is the same in test [9]. Nature of the test: torsin A mutant lysate binding on microarrays – cell lysate, small-molecule microarray, COS7 lysate, 635/667 nm fluorescence, primary screen (AID 1150).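 Note: score pools 667 nm emission and signal to noise measuring lysate protein binding.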 The conditions noted are these: COS7 hTOR1A mutant lysate, 635 nm fluorescence, higher = more signal.
Test [10] relates to Sonic hedgehog protein (Shh). The test can be described thus: Sonic hedgehog microarray binding compounds – biochemical, small-molecule microarray, 635/667 nm fluorescence, primary screen (AID 1151).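 Note: Shh protein binding to compounds spotted on small-molecule microarray slides; score combines spot fluorescence intensity with signal-to-noise across triplicate slides.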 The conditions noted are these: 635 nm fluorescence, higher = more signal.
Test [11] can be described thus: optical density shifts of acrAB sulA E. coli – strain DRC41, OD650, 48 h, E. coli filamentation inducer project, primary screen (AID 1152).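 Note: E. coli MC1000 strain DRC41 lacking acrAB efflux pump and sulA.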 The conditions noted are these: higher = more signal, called active from +8 up or from −8 down.
Test [12] in a line: probe aLefty1 binding on compound microarray – biochemical, small-molecule microarray, 635/667 nm fluorescence, primary screen (AID 1153).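 Note: score merges spot fluorescence with signal-to-noise ratio from the scanned slide images.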 The note with it: higher = more signal.
Test [13] in a line: plasmodial surface anion channel blockers, osmotic lysis – cell-based, P. falciparum Indochina, OD700, 1 h, primary screen (AID 1154). The note with it: P. falciparum Indochina infected RBC osmotic lysis, higher = more signal, called active from +8 up or from −8 down.
Test [14] is described as follows: plasmodial surface anion channel blockers, osmotic lysis – cell-based, P. falciparum Indochina, OD700, 2 h, primary screen (AID 1155).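 Note: lysis reports solute entry through the parasite surface anion channel PSAC.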 The note with it: P. falciparum Indochina infected erythrocytes, higher = more signal, called active from +8 up or from −8 down.
Test [15] is described as follows: changes in parasitized red cell lysis, either direction – P. falciparum Indochina, OD700, 3 h, PSAC antagonist project, primary screen (AID 1156). The note with it: P. falciparum-infected erythrocytes, osmotic lysis, higher = more signal, called active from +8 up or from −8 down.
Test [16] is described as follows: plasmodial surface anion channel blockers, osmotic lysis – cell-based, P. falciparum Indochina, OD700, 18 h, primary screen (AID 1157). The conditions noted are these: P. falciparum Indochina infected erythrocytes, osmotic lysis OD700, 18 h; higher = more signal, called active from +8 up or from −8 down.
Test [17] can be described thus: S6 kinase pathway phospho-S6 level changes – cell-based, A549, cytoblot, luminescence, serum-stimulated, primary screen (AID 1158).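 Note: serum-stimulated A549 lung adenocarcinoma cells; signal is phosphorylated S6 detected by cytoblot immunostaining with HRP secondary.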 The note with it: 5 h, higher = more signal.
The target of test [18] is NADPH oxidase 2 (Homo sapiens) (UniProt P04839). Nature of the test: compounds shifting NOX2 Amplex Red fluorescence – cell-based, HEK293-NOX2, PMA-stimulated, NOX inhibitor project, primary screen (AID 1159). Note: test concentration not given here. The conditions noted are these: 45 min, higher = more signal, called active from +8 up or from −8 down.
Sequence of NADPH oxidase 2 (Homo sapiens) (P04839 whole entry, looked up): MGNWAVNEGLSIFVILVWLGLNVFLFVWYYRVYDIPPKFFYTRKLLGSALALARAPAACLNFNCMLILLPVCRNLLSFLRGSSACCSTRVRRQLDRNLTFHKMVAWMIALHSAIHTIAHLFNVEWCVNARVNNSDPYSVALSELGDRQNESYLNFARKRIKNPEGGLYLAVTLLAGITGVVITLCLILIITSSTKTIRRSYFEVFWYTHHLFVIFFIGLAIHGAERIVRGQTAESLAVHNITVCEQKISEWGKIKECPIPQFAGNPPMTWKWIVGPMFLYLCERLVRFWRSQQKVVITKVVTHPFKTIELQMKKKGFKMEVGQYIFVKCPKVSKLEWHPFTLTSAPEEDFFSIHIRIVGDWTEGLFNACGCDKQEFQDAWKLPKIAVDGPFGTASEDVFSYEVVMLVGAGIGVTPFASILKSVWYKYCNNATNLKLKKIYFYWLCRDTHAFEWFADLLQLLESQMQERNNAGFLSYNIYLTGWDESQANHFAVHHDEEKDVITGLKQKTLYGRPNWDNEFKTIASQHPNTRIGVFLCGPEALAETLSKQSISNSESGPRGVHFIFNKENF
Test [19] addresses NADPH oxidase 4 (Homo sapiens) (UniProt Q9NPH5). The test can be described thus: compounds shifting NOX4 Amplex Red fluorescence – cell-based, HEK293-NOX4, tetracycline-induced, NOX inhibitor project, primary screen (AID 1160). The note with it: HEK293-NOX4, Amplex Red H2O2 fluorescence, 45 min; higher = more signal, called active from +8 up or from −8 down.
For test [20], the target named is NADPH oxidase 5 (Homo sapiens) (UniProt Q96PH1). The test can be described thus: compounds shifting NOX5 Amplex Red fluorescence – cell-based, HEK293-NOX5, NOX inhibitor project, primary screen (AID 1161). The note with it: HEK293-NOX5, ionomycin, 45 min, higher = more signal.
Sequence of NADPH oxidase 5 (Homo sapiens) (Q96PH1 whole entry, looked up): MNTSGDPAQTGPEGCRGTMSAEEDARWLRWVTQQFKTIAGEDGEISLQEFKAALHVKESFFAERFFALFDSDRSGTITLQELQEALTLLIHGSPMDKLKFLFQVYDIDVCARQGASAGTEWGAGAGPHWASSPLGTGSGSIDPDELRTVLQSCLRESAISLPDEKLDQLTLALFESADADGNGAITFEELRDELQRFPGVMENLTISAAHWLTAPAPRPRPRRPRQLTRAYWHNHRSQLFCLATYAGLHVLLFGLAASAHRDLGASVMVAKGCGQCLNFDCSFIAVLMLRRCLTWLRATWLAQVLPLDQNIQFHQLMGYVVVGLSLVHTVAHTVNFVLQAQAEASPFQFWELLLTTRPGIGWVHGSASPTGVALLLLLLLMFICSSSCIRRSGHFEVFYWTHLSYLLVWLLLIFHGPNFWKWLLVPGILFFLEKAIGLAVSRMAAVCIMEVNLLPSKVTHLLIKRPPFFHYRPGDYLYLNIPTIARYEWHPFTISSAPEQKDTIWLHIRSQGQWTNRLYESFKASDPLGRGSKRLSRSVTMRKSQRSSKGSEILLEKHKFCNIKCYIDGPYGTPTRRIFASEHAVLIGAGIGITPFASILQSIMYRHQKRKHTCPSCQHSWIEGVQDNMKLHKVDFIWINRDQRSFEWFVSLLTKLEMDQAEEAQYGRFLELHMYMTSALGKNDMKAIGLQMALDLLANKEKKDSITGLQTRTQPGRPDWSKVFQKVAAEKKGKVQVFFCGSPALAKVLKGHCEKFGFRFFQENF

Sequence of Streptavidin (Streptomyces avidinii) (P22629 whole entry, looked up): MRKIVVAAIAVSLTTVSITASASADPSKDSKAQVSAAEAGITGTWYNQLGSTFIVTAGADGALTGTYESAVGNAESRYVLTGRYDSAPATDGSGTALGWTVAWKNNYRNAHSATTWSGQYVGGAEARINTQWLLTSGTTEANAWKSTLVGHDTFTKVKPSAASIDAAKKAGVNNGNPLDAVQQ
Sequence of NADPH oxidase 4 (Homo sapiens) (Q9NPH5 whole entry, looked up): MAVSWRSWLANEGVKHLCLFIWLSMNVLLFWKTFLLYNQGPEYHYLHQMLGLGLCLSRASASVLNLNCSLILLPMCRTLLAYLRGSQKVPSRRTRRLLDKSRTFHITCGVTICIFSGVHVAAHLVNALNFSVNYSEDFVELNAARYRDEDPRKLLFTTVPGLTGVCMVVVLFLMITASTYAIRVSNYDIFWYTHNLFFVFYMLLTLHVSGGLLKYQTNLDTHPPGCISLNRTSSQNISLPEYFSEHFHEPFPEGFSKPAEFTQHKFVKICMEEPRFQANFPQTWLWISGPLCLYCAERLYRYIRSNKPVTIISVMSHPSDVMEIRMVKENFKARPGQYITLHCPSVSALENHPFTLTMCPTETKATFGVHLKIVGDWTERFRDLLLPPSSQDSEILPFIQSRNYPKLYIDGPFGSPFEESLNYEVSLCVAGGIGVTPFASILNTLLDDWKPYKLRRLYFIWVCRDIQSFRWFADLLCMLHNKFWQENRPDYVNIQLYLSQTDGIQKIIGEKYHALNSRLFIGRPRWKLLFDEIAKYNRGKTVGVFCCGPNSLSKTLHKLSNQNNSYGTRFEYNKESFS
Sequence of Torsin-1A (Homo sapiens) (O14656 whole entry, looked up): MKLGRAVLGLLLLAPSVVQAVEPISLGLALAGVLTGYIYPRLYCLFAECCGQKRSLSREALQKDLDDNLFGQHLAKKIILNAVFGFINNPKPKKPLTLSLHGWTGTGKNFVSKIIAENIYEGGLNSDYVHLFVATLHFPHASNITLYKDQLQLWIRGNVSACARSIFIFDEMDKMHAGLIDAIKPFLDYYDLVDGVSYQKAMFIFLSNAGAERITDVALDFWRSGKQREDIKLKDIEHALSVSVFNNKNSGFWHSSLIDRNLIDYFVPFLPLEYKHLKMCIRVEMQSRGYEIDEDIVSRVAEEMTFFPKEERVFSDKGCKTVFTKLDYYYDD

Take `COc1ccc(OC[C@@H](CO)OC)cc1`: the composite z-score was 0.131 in [1]; 0.495 in test [6]; -0.0962 in [7]; 0.373 with Torsin-1A (Homo sapiens) [8]; 0.304 in the test with Torsin-1A (Homo sapiens) [9]; 0.577 in [10]. For the same molecule, the composite z-score in test [12] is -0.145. The z-score in [2] was 0.314 (inactive); in [3] it was 0.86 (inactive); in test [4], 0.562 (inactive); in test [5], 0.17 (inactive); in test [11] it was 0.261 (inactive); in test [13] it was -0.578 (inactive). Moreover, the z-score is -0.348 (inactive) in [14]; -0.566 (inactive) in test [15]; -0.389 (inactive) in [16]; -0.51 in [17]; 0.712 (inactive) in test [18]; 0.422 (inactive) in test [19]. In [20], the z-score turned out to be 0.133.

`CC(C)[C@@H](OCc1ccccc1)[C@H](C)C=NO[C@H](C)c1cn([C@@H]2COC[C@H]2O)nn1`: the composite z-score in test [1] was 0.31; in test [6], 0.0286; in test [7], -0.0843; in the test with Torsin-1A (Homo sapiens) [8] it was 1.4; with Torsin-1A (Homo sapiens) [9], 1.56; in [10], 0.371. In test [12], this molecule displayed a composite z-score of -0.111. For the same molecule, the z-score in test [2] was -0.703 (inactive); in test [3] it was 1.28 (inactive); in test [4], 0.927 (inactive); in test [5], -0.379 (inactive); in [11] it was 0.112 (inactive); in [13] it was 0.551 (inactive). In addition, the z-score was -0.119 (inactive) in [14]; -0.541 (inactive) in test [15]; 0.172 (inactive) in test [16]; -0.995 in test [17]; 0.542 (inactive) in test [18]; 0.827 (inactive) in [19]. Besides, the z-score in test [20] was determined as 0.704.

As to `O=C1C=C[C@@H](O)[C@@H]2[C@@H]3C(=O)N(Cc4ccccc4)C(=O)[C@@H]3CC[C@@H]12`, the composite z-score was -0.0088 in test [1]; 0.222 in test [6]; -0.128 in test [7]; 0.418 in the test with Torsin-1A (Homo sapiens) [8]; 0.376 in the test with Torsin-1A (Homo sapiens) [9]; 0.632 in test [10]. In test [12], the composite z-score is -0.0145. The z-score in [2] was -0.122 (inactive); in test [3] it was -0.158 (inactive); in test [4], -0.566 (inactive); in [5], -0.768 (inactive); in [11] it was 0.763 (inactive); in test [13] it was 0.09 (inactive). Moreover, the z-score in test [14] is 0.201 (inactive); in test [15], 0.853 (inactive); in test [16], -0.0165 (inactive); in test [17] it was 0.09; in test [18], 0.808 (inactive); in test [19] it was 0.553 (inactive). Also, the z-score in [20] was determined as 0.455.

For the molecule `C[C@H]1CC[C@@H](C(=O)O)N[C@@H]1c1ccc(C#Cc2ccccc2)cc1`, the composite z-score in [1] is 0.177; in test [6], 2.04; in test [7], -0.0403; with Torsin-1A (Homo sapiens) [8] it was 0.587; with Torsin-1A (Homo sapiens) [9], 0.439; in test [10], 1.53. In test [12], this molecule came in with a composite z-score of -0.101. The z-score was -7 (inactive) in test [2]; 0.696 (inactive) in [3]; 0.112 (inactive) in test [4]; -1.58 (inactive) in test [5]; -0.553 (inactive) in test [11]; 0.0311 (inactive) in test [13]. Moreover, the z-score in test [14] is -0.0838 (inactive); in [15] it was 0.26 (inactive); in test [16] it was -0.267 (inactive); in test [17], -0.895; in test [18] it was -0.217 (inactive); in test [19] it was 1.11 (inactive). Moreover, the z-score in test [20] came to 1.93.

Take `CO[C@H]1COC(=O)CCC[C@H](C)[C@H](OC)COC(=O)CC=C[C@@H]1C`: the composite z-score was -0.225 in [1]; 0.116 in test [6]; -0.154 in test [7]; 1.78 with Torsin-1A (Homo sapiens) [8]; 1.64 with Torsin-1A (Homo sapiens) [9]; 1.79 in [10]. The molecule further registered a composite z-score in test [12] of -0.0626. Also, the z-score in test [2] was -1.15 (inactive); in test [3] it was -0.339 (inactive); in test [4] it was -1.29 (inactive); in test [5] it was -0.46 (inactive); in [11] it was 0.928 (inactive); in [13] it was -0.972 (inactive). Further, the z-score in [14] was -1.26 (inactive); in [15], 0.232 (inactive); in [16], -1.45 (inactive); in test [17] it was 1.18; in test [18], -0.0777 (inactive); in test [19] it was 0.862 (inactive). For the same molecule, the z-score in [20] was 0.381.

On to `C[C@@H]1CC[C@H]2C(=O)OC(CN3C(=O)c4ccccc4C3=O)CN2[C@H]1c1ccc(Br)cc1` (stereo not given in full), for which the composite z-score is -0.0102 in test [1]; 0.942 in [6]; -0.045 in [7]; -0.0288 with Torsin-1A (Homo sapiens) [8]; 0.396 in the test with Torsin-1A (Homo sapiens) [9]; -0.365 in [10]. In [12], this molecule returned a composite z-score of 0.0315. Moreover, the z-score is 0.135 (inactive) in [2]; 0.447 (inactive) in test [3]; 1.19 (inactive) in test [4]; -0.841 (inactive) in test [5]; 0.634 (inactive) in test [11]; 3.61 (inactive) in test [13]. In addition, the z-score was 0.63 (inactive) in test [14]; -0.694 (inactive) in [15]; 0.246 (inactive) in test [16]; 0.134 in [17]; 0.371 (inactive) in test [18]; 0.182 (inactive) in test [19]. The z-score in test [20] was -0.055.

`CC(C)=NOC(C)CN1CCCCc2nc(C)c(C)cc21` (stereo not given): the composite z-score in test [1] was 0.243; in test [6], -0.28; in [7] it was 0.0314; with Torsin-1A (Homo sapiens) [8] it was 0.765; with Torsin-1A (Homo sapiens) [9], 0.346; in test [10] it was 0.681. In test [12], this molecule gave a composite z-score of -0.145. Moreover, the z-score was 0.479 (inactive) in test [2]; 0.282 (inactive) in [3]; -0.236 (inactive) in test [4]; 0.0266 (inactive) in test [5]; -0.866 (inactive) in test [11]; -0.147 (inactive) in test [13]. Also, the z-score in test [14] was -0.16 (inactive); in test [15], -0.565 (inactive); in test [16], 0.195 (inactive); in [17] it was -0.618; in test [18], -0.0962 (inactive); in [19] it was -0.278 (inactive). The z-score in test [20] is -0.417.

Turning to `CCOC(=O)[C@H](Cc1ccccc1)NC(=O)CCC1CC(OC(=O)NCc2cccc3ccccc23)CC2(CCCC(COC(=O)NCc3ccc4c(c3)OCO4)O2)O1` (stereo not given in full), the composite z-score was 0.123 in test [1]; -0.0007 in test [6]; -0.0762 in test [7]; 0.0755 in the test with Torsin-1A (Homo sapiens) [8]; -0.497 with Torsin-1A (Homo sapiens) [9]; 0.466 in test [10]. Besides, the composite z-score in test [12] came out at 0.0686. For the same molecule, the z-score in test [2] is -0.301 (inactive); in [3], -0.548 (inactive); in test [4] it was -0.0767 (inactive); in test [5], -0.0564 (inactive); in test [11] it was 1.21 (inactive); in test [13], 0.509 (inactive). For the same molecule, the z-score in [14] was -0.255 (inactive); in [15], -0.336 (inactive); in test [16], -0.12 (inactive); in test [17], 0.184; in test [18], 0.691 (inactive); in test [19] it was 0.538 (inactive). For the same molecule, the z-score in [20] stood at 0.712.
